# Measured values reported in PubChem BioAssay (NCATS).
# Inconclusive results are not listed. Entries that show only a call come without a potency. A number with no mark means an inactive call. Calls of active or inactive are those of the source. Unless noted, calls follow the shape of the dose curve; as a rule, active = well fitted curve in the direction sought with a large enough effect; inconclusive = small, poorly fitted or top-dose-only effect, or another doubt; inactive = no such curve, though single readings can be large; an effect the other way counts as inactive or inconclusive.
# How the values were obtained:
# [1] = biological target: Bile acid receptor (Homo sapiens) (UniProt Q96RI1); test: qHTS assay for small molecule agonists of farnesoid X receptor signaling (AID 588527; calls by dose curve; also: potency is read from the fitted curve at half-maximal effect); conditions: HEK293T FXR-UAS-bla, beta-lactamase ratio, 16 h; activation: hits give high values
# Outline: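 FXR-UAS-bla HEK293T, 10% dialyzed FBS; cpds up to 92 uM titration, 16 h 37 C; CCF4 dye 2 h RT; fluorescence. Normalized to chenodeoxycholic acid 100 uM (100%) and DMSO (0%); Hill fit gives EC50, efficacy.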
# [2] = qHTS assay for environmental chemicals that activate the Aryl hydrocarbon Receptor (AhR) signaling pathway (AID 651777); conditions: 1A2-DRE human hepatoma cells, luciferase, 24 h; activation: hits give high values; also: nearly all actives have a fitted effect of over 15% in size
# Outline: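 Reporter gene assay: hepatoma cells with DRE/CYP1A2-luciferase, 24 hr compound incubation at 37 C, 5% CO2, luminescence after One-Glo (30 min, RT).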
# [3] = NCATS anti-infectives library activity on the primary C. elegans qHTS viability assay (AID 1745855; calls by dose curve; also: potency is read from the fitted curve at half-maximal effect); conditions: C. elegans worm area imaging, day 7; series mostly up to 41.8 µM
# Outline: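 Viability read-out is GFP fluorescence of PE254-GFP-FLuc C. elegans, measured by laser cytometry (488 nm) at day 0, 3 and 7. Ten L1 worms per well were incubated 7 days at 21 °C with compounds and bacterial capsules in S medium.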
# [4] = biological target: Cytochrome P450 3A4 (Homo sapiens) (UniProt P08684); test: Cytochrome P450 family 3 subfamily A member 4 (CYP3A4) small molecule antagonists: luciferase qHTS assay (AID 1645841; active = well fitted curve in the direction sought with a large enough effect in the repeat runs; an effect the other way counts as inactive or inconclusive; also: nearly all actives have a fitted effect of over 45% in size); conditions: P450-Glo CYP3A4 enzyme assay, luciferin luminescence; series mostly up to 57.4 µM
# Outline: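 P450-Glo CYP3A4 enzyme with proluciferin substrate was preincubated with DMSO-dissolved compounds for 10 min at room temperature. NADPH regeneration solution started a 1 h reaction. Detection reagent stopped it, and luminescence was read after 20 min.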
# [5] = tested on: AS120; test: qHTS profiling for inhibitors of Plasmodium falciparum proliferation (AID 504749); also: nearly all actives have a fitted effect of over 60% in size; conditions: P. falciparum in erythrocytes, SYBR Green DNA, 72 h; series mostly up to 28.7 µM
# Outline: (§1)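 Parasite proliferation within erythrocytes, 72 h exposure. Endpoint: SYBR Green I fluorescence after overnight lysis at room temperature. Controls: 0.29 uM artemisinin, DMSO.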
# [6] = tested on: ATS189; test: as above; conditions: P. falciparum in erythrocytes, SYBR Green DNA, 72 h; series mostly up to 28.7 µM
# Outline: as §1
# [7] = tested on: CP185; test: as above; conditions: P. falciparum in erythrocytes, SYBR Green DNA, 72 h; series mostly up to 28.7 µM
# Outline: as §1
# [8] = tested on: CP191; test: as above; conditions: P. falciparum in erythrocytes, SYBR Green DNA, 72 h; series mostly up to 28.7 µM
# Outline: as §1
# [9] = tested on: CP192; test: as above; conditions: P. falciparum in erythrocytes, SYBR Green DNA, 72 h; series mostly up to 28.7 µM
# Outline: as §1
# [10] = tested on: CP194; test: as above; conditions: P. falciparum in erythrocytes, SYBR Green DNA, 72 h; series mostly up to 28.7 µM
# Outline: as §1
# [11] = tested on: CP201; test: as above; conditions: P. falciparum in erythrocytes, SYBR Green DNA, 72 h; series mostly up to 28.7 µM
# Outline: as §1
# [12] = tested on: CP203; test: as above; conditions: P. falciparum in erythrocytes, SYBR Green DNA, 72 h; series mostly up to 28.7 µM
# Outline: as §1
# [13] = tested on: CP237; test: as above; conditions: P. falciparum in erythrocytes, SYBR Green DNA, 72 h; series mostly up to 28.7 µM
# Outline: as §1
# [14] = tested on: CP268; test: as above; conditions: P. falciparum in erythrocytes, SYBR Green DNA, 72 h; series mostly up to 28.7 µM
# Outline: as §1
# [15] = tested on: CP291; test: as above; conditions: P. falciparum in erythrocytes, SYBR Green DNA, 72 h; series mostly up to 28.7 µM
# Outline: as §1
# [16] = tested on: CP305; test: as above; conditions: P. falciparum in erythrocytes, SYBR Green DNA, 72 h; series mostly up to 28.7 µM
# Outline: as §1
# [17] = tested on: CP335; test: as above; conditions: P. falciparum in erythrocytes, SYBR Green DNA, 72 h; series mostly up to 28.7 µM
# Outline: as §1
# [18] = tested on: DIV30; test: as above; conditions: P. falciparum in erythrocytes, SYBR Green DNA, 72 h; series mostly up to 28.7 µM
# Outline: as §1
# [19] = tested on: P94_40; test: as above; conditions: P. falciparum in erythrocytes, SYBR Green DNA, 72 h; series mostly up to 28.7 µM
# Outline: as §1
# [20] = tested on: TAB113; test: as above; conditions: P. falciparum in erythrocytes, SYBR Green DNA, 72 h; series mostly up to 28.7 µM
# Outline: as §1
# Bile acid receptor (Homo sapiens), sequence (Q96RI1 whole entry, looked up): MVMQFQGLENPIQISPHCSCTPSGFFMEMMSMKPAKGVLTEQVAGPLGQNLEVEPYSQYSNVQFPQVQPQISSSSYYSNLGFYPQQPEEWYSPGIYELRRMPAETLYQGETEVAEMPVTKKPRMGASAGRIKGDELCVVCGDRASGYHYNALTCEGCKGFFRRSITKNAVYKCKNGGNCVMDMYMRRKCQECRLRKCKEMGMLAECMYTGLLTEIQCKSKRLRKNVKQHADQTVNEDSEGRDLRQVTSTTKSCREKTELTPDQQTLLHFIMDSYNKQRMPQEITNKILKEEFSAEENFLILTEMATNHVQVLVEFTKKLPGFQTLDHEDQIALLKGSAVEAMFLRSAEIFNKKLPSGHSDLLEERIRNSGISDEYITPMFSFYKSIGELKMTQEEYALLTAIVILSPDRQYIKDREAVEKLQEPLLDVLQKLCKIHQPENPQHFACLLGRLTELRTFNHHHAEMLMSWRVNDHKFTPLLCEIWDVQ
# Cytochrome P450 3A4 (Homo sapiens), sequence (P08684 whole entry, looked up): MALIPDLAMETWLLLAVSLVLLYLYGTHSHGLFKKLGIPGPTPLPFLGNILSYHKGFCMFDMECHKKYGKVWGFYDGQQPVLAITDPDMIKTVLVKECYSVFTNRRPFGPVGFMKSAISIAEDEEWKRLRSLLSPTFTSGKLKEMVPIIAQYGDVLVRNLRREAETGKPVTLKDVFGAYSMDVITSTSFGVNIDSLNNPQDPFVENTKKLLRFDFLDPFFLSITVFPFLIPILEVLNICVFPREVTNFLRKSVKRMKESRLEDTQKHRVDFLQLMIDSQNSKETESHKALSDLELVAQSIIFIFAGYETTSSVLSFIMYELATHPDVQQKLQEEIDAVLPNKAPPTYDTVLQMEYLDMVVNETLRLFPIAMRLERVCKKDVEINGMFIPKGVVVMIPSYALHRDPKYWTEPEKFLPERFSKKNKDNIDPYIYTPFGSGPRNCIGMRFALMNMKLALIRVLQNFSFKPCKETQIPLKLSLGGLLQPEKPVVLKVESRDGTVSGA
compound,measurement,setting,value
C[C@@H]1Cc2c(Cl)cc(C(=O)N[C@@H](Cc3ccccc3)C(=O)O)c(O)c2C(=O)O1,Potency,[1],44.7 µM (active)
same,activation,[2],8.7%
CC[C@H]1/C=C\C=C/C[C@@H](C)[C@H](O)[C@@](C)(O)C(=O)[C@@H](C)[C@H](O)[C@@H](C)C(=O)[C@@H](C)[C@H](O)[C@@H](C)/C=C\C(=O)O[C@@H]2[C@H](C)[C@H](CC1)O[C@]1(CC[C@H](C)[C@H](C[C@@H](C)O)O1)[C@H]2C,Potency,[3],5.78 µM (active)
CCCCNC(C)(C)[P+](=O)O,outcome,[4],inactive
C[N+](C)(C)CC(=O)[O-],Potency,[5],inactive
same,Potency,[6],inactive
same,Potency,[7],inactive
same,Potency,[8],inactive
same,Potency,[9],inactive
same,Potency,[10],inactive
same,Potency,[11],inactive
same,Potency,[12],inactive
same,Potency,[13],inactive
same,Potency,[14],inactive
same,Potency,[15],inactive
same,Potency,[16],inactive
same,Potency,[17],inactive
same,Potency,[18],inactive
same,Potency,[19],inactive
same,Potency,[20],inactive
